Assay in all cases: NCI-60 one-dose screen, 48 h (100 = growth as untreated, 0 = no growth, -100 = all killed)
Common to all, as to conditions: 10 µM unless noted

Test [1] has as its system NCI-H23 lung.
Test [2] deals with NCI-H226 lung.
In test [3] the test system is NCI-H322M lung.
For test [4], the system named is HOP-62 NSCLC.
The test system of test [5] is NCI-H460 lung.
The subject of test [6] is HOP-92 NSCLC.
Test [7] deals with NCI-H522 lung.
In test [8] the test system is A549/ATCC NSCLC.
In test [9] the test system is 786-0 renal.
For test [10], the system named is COLO 205 colon.

This note sets out measurements from PubChem BioAssay (NCI).

The panel holds about 83,000 compounds, 20% with a hit somewhere; the sample as a whole holds those more often.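 Negative percent growth values reflect cell death: -40 means 40% of the cells present at the start died, and -100 means all died.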 Unmarked numbers belong to inactive results. The source made the active and inactive calls. Rule for the calls: active = growth percent below 10; inactive = the rest.

Take `C=C[C@@H]1C[C@@H]2Cc3ccccc3N1O2`: the growth in test [1] was 98.9%; in test [2], 109%; in [3] it was 112%; in test [4], 96.6%; in test [5], 107%; in test [6], 126%. The growth in test [7] is 120%; in [8], 96.3%; in [9], 104%; in [10] it was 116%.

For `O=C1c2c(c3c4ccccc4n(CCCCCCBr)c3c3[nH]c4ccccc4c23)C(=O)N1O`, the growth in test [1] was -0.173% (active); in test [2], 70.5%; in [3] it was 14.8%; in test [4] it was 8.33% (active); in [5], 5.88% (active); in test [6], -13.6% (active). Further, the growth in test [7] was -7.94% (active); in test [8], 6.36% (active); in test [9], 17.3%; in test [10], 62.4%.

As to `CC(C)(C)OC(=O)NC(CSCc1ccccc1)C(=O)ON1C(=O)CCC1=O` (stereo not given), the growth in test [1] is 94.3%; in test [2] it was 110%; in test [3] it was 131%; in test [4], 105%; in test [5], 111%; in [6] it was 92.4%. Further, the growth in test [7] is 91.5%; in test [8], 106%; in [9] it was 114%; in test [10] it was 112%.

In the case of `CCCCCCCC/C=C/CCCCCCCC1=NC(C)(C)CN1C(C)(C)CO`, the growth in test [1] is 44.7%; in test [2], 86.2%; in test [3], 58.5%; in test [4], 30.6%; in test [5] it was -86.4% (active); in test [6], 20.3%. For the same compound, the growth in test [7] was 13%; in test [8], 30.8%; in test [9], 60.3%; in test [10], -86.3% (active).

For the compound `COc1ccc(-c2c(-c3cc(OC)c4c(c3)OCO4)noc2N)cc1`, the growth in test [1] was 40.6%; in test [2], 22.8%; in [3], 51.1%; in test [4], 10.3%; in test [5] it was 4.43% (active); in test [6] it was 35.4%. In addition, the growth in test [7] is 4.5% (active); in test [8], 13.3%; in [9], 14.5%; in test [10], -88.9% (active).

Take `CC(=O)Nc1nc(N)nc(NC(C)=O)c1N=O`: the growth in [1] was 95.3%; in test [2] it was 105%; in [3], 140%; in test [4], 106%; in [5] it was 123%; in [6], 108%. Moreover, the growth in [7] was 101%; in test [8] it was 107%; in test [9] it was 106%; in test [10], 116%.

For the compound `Cc1ccc(Nc2nnc(-c3ccc(Cl)cc3)o2)c(C)c1`, the growth was 84.4% in test [1]; 99.6% in test [2]; 102% in test [3]; 81.8% in test [4]; 97.1% in [5]; 107% in test [6]. In addition, the growth in [7] is 41%; in [8] it was 79.2%; in test [9], 89.3%; in [10] it was 81.4%.

Regarding `Brc1cccc(-c2cc(-c3ccc4c(c3)OCCCO4)[nH]n2)c1`, the growth in test [1] is 66.2% [25 µM]; in test [2], 72% [25 µM]; in test [3], 68% [25 µM]; in test [4], 53% [25 µM]; in test [5], 16% [25 µM]; in test [6], 56.8% [25 µM]. The growth in [7] was 2.15% [25 µM] (active); in test [8], 44.4% [25 µM]; in test [9] it was 85.2% [25 µM]; in test [10], 36.3% [25 µM].

In the case of `CC1(C)C(=O)/C(=C\c2ccc(C(F)(F)F)cc2)C[C@]2(C)[C@H]3CC[C@@H]4[C@H]5[C@H](C(=O)/C=C/c6ccc(C(F)(F)F)cc6)CC[C@]5(CO)CC[C@@]4(C)[C@]3(C)CC[C@@H]12`, the growth in [1] is 100%; in test [2], 91.4%; in test [3], 101%; in [4] it was 101%; in test [5] it was 99.4%; in test [6], 93.7%. In addition, the growth in [7] was 97.9%; in test [8] it was 90.6%; in [9], 107%; in [10], 115%.

As for `C=C1C(=O)O[C@H]2[C@H]1CC/C(COC(=O)NCc1ccccc1OC)=C\CC[C@@]1(C)O[C@@H]21`, the growth is 73.6% in [1]; 55.6% in [2]; 93.2% in test [3]; 77.1% in [4]; 59.2% in test [5]; 32.6% in test [6]. Also, the growth in test [7] is -73.6% (active); in test [8], 71.6%; in test [9], 7.8% (active); in test [10] it was -35.2% (active).

On to `COc1cc(C2CC(c3ccc4c(c3)OCO4)=NN2C(C)=O)cc(OC)c1OC` (stereo not given), for which the growth is 44.3% in test [1]; 52.4% in test [2]; -12.9% (active) in [3]; 35.5% in test [4]; 10.7% in test [5]; 74.6% in test [6]. Besides, the growth in test [7] is -29.8% (active); in test [8], 36%; in test [9], 42.1%; in test [10] it was -12.8% (active).

Regarding `CCOC(=O)c1c(NS(=O)(=O)c2ccc(C)cc2)sc2c1CCC1(C2)OCCO1`, the growth was 94.2% in [1]; 85.8% in test [2]; 99.8% in test [3]; 90.7% in [4]; 100% in test [5]; 77.1% in [6]. The growth in test [7] is 79.6%; in test [8], 103%; in test [9], 99.3%; in test [10], 115%.

Turning to `COc1cc(/C=C/C(=O)c2cccc(-n3cc(-c4cc(OC)c(OC)c(OC)c4)[nH]c3=O)c2)cc(OC)c1OC`, the growth in test [1] was 6.11% (active); in test [2], 58%; in test [3], 46%; in [4], 42.9%; in test [5], -1.97% (active); in [6] it was -12.2% (active). Further, the growth in test [7] was -66.8% (active); in test [8], 35.1%; in [9], 19%; in test [10], -36.1% (active).
